An excerpt weighted towards active compounds, which were near 4.1% of everything screened.
PolyA inhibitor: blocks polyadenylation in yeast reporter cells; activity score, % at 12 µM; 0.02% of 300,000 active; S. cerevisiae SKY197-pL101 polyadenylation reporter, beta-gal luminescence; efflux-impaired pdr1/pdr3 knockout yeast; score 100 = 6 SD above DMSO;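 active = lowest replicate activity score at least 50, where 100 means six control SD above control mean; inconclusive = lowest score under 50 but half or more replicates reach 50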;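 also: yeast exposed to compound for 9 h at 30 °C; higher score means more reporter readthrough which indicates perturbed polyadenylation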
IDE cell inh: cellular human IDE inhibition | inhibition, % at 5.59 µM | HEK cells, FAbetaB cleavage, fluorescence polarization | 0.41% of 320,000 active | P14735;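 active = percent inhibition above the average of all tested compounds plus 3 SD, set per screening campaign, cut at about 16% in these data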;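 also: IDE supplied by intact live HEK cells; FP after avidin binding of uncleaved biotin substrate so inhibition keeps polarization high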
Target sequence (P14735 whole entry, looked up): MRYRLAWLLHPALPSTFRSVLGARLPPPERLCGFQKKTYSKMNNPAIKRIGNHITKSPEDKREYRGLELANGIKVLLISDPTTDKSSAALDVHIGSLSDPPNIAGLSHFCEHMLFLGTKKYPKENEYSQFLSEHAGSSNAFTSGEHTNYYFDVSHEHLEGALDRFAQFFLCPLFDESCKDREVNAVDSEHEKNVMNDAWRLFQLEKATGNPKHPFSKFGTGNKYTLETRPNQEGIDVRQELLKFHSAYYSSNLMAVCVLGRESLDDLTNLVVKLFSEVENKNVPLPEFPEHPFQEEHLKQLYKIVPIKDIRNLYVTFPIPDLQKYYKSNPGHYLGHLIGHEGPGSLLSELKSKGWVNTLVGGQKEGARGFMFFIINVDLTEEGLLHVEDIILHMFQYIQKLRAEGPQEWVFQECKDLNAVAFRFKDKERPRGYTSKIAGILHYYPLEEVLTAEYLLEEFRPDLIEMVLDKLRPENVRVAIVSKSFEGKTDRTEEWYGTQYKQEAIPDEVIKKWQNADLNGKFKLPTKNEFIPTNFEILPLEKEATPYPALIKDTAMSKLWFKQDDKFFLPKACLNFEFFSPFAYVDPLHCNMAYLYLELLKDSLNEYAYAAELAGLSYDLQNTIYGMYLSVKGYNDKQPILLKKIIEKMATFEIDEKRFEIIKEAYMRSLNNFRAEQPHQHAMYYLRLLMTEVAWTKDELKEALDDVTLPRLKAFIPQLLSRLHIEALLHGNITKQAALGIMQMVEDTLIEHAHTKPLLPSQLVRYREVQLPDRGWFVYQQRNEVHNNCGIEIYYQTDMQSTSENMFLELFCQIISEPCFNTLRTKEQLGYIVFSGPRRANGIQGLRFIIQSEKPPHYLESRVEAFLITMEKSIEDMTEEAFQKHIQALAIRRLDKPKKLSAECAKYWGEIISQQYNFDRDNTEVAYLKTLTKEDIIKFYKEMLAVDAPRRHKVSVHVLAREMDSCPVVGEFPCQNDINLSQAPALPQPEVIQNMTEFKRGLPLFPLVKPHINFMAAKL
ALR H2O2 inh: inhibitors of human sulfhydryl oxidase ALR. P55789. purified ALR, DTT oxidation, H2O2 HRP-luminol luminescence. inhibition, % (concentration not given with the values). 3.8% of 290,000 active;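 active = mean replicate inhibition above about 79%, with every replicate also reaching it, limit read from the data; inconclusive = only one of the two criteria met; inactive = mean below limit and not every replicate reaching it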
M18AAP inhibitor: PfM18AAP enzyme inhibition; 1.2% of 290,000 active; inhibition, % at 7.35 µM; recombinant PfM18AAP, H-Glu-NHMec fluorogenic cleavage;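 active = inhibition above the campaign mean inhibition over all tested compounds plus 3 SD, cut at about 28% in these data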
CaV13 FRET inh: Primary screen for inhibitors of IQ motif and Ca2+-dependent inactivation inhibitor domain binding in CACNA1D, Förster resonance energy transfer in living cells, …; HEK cells, CFP/YFP FRET ICDI-IQ, plate reader, 10 min; percent FRET-ratio fall versus neutral wells; inhibition, % at 12.3 µM; 0.098% of 340,000 active;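 active = mean replicate inhibition of at least 30% and at least 1% of replicates passing that level; inconclusive = only one of the two criteria is met; inactive = neither criterion is met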
IDE cell activ: IDE (human) activation, cell-based; P14735; HEK cells, FAbeta-B cleavage, fluorescence polarization; 0% vehicle, 100% cell-free pure enzyme wells; activation, % at 5.96 µM; 0.073% of 340,000 active; AID 493087;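 active = activation above the mean of all tested compounds plus 3 SD, set per screening campaign, cut at about 17% in these data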
Large screens that a line does not name were inactive.

COc1ccc(N2CCN(C(=O)Cc3ccc(OC)c(OC)c3)CC2)cc1	ALR H2O2 inh 87.9
O=C(NC(=S)NCc1ccccc1)c1ccccc1F	none
Cc1oc2cc(O)cc(C)c2c(=O)c1-c1cnn(-c2ccccc2)c1	none (no result: ALR H2O2 inh, CaV13 FRET inh)
CN(C)c1ccc(NC(=O)CCCCCn2nnc3ccccc3c2=O)cc1	ALR H2O2 inh 99
CN(C)/C=C(\C#N)C(=O)Nc1ccccc1	none
Nc1ccc2nc(CCCCc3nc4ccccc4[nH]3)[nH]c2c1	ALR H2O2 inh 100 (no result: IDE cell inh)
Cc1ccc(S(=O)(=O)NC2CCCC2)cc1C(N)=O	none
C[n+]1cn(/N=C/c2ccccc2)c2ccccc21	none
Cc1nc(SCc2ccc(O)c([N+](=O)[O-])c2)n[nH]1	none
Cc1c(Cl)cccc1NC(=O)CSc1nc(=O)n(CCCN2CCOCC2)c2c1CCC2	ALR H2O2 inh 94 (no result: M18AAP inhibitor)
CCc1cc(C(=O)c2ccc(OC)cc2)c(N)s1	ALR H2O2 inh 99 (no result: IDE cell activ)
N#Cc1cc2c([nH]c1=S)CCCCCC2	none (no result: ALR H2O2 inh, CaV13 FRET inh)
CN(CCO)CC(O)CN(c1ccccc1)c1ccccc1 (stereo unspecified)	ALR H2O2 inh 99
COC(=O)[C@@H](N)Cc1ccc(O)c(O)c1	ALR H2O2 inh 98 (no result: PolyA inhibitor, M18AAP inhibitor)
O=C(C(=O)N1CCN(C(=O)Cc2ccccc2)CC1)c1cccc(C(F)(F)F)c1	none (no result: PolyA inhibitor, IDE cell inh, ALR H2O2 inh, M18AAP inhibitor, IDE cell activ)
O=C(CCc1ccncc1)N1CCCC(Nc2ccc(F)cc2)C1 (stereo unspecified)	none
COC(=O)c1ccc(CSc2nc3ccccc3c(=O)n2Cc2ccco2)o1	ALR H2O2 inh 93.6 (no result: CaV13 FRET inh)
Cc1ccccc1NCc1ccccc1O	ALR H2O2 inh 100 (no result: CaV13 FRET inh)
COc1ccc(-c2nc(CSCC(=O)NC3CC3)c(C)o2)cc1OC	ALR H2O2 inh 99.0
O=S(=O)(c1ccccc1)c1cc(O)ccc1O	ALR H2O2 inh 98
C=CCOc1cccc(C(=O)N2CCCC(Nc3ccc(F)cc3)C2)c1 (stereo unspecified)	none (no result: CaV13 FRET inh)
O=C(CSc1ncnc2ccccc12)c1ccco1	ALR H2O2 inh 99.2 (no result: CaV13 FRET inh)
COc1ccc(CCN2C(=O)CC(Nc3ccc(N4CCOCC4)cc3)C2=O)cc1OC (stereo unspecified)	ALR H2O2 inh 99
COc1ccc(/C=C2\Oc3cc(OCC(=O)N4CCC(C(=O)O)CC4)ccc3C2=O)c(OC)c1	IDE cell activ 29 (no result: ALR H2O2 inh, CaV13 FRET inh)
COC(=O)c1ccccc1N=Nc1c(N)n[nH]c1N	ALR H2O2 inh 91
CCn1nc(C)cc1C(=O)N1CCCC(C(=O)c2ccc(OC)cc2C)C1 (stereo unspecified)	none (no result: ALR H2O2 inh)
NC(=S)N(c1ccccc1)c1ccccc1	none
C=CCc1cccc2cc(C(=O)NNC(=O)CC#N)c(=O)oc12	PolyA inhibitor inconclusive (no result: ALR H2O2 inh)
COc1ccc(NC(=O)C2CCC(=O)N2S(=O)(=O)c2ccc(C)cc2)cc1Cl (stereo unspecified)	none (no result: ALR H2O2 inh)
CC1Cc2nc(SCC(=O)OCc3ccccc3)n(C)c(=O)c2S1 (stereo unspecified)	ALR H2O2 inh 99
COC(=O)c1cc(C(=O)N2CCN(c3cccc(C)c3C)CC2)cc([N+](=O)[O-])c1	PolyA inhibitor 103
O=C(CSc1nc(=O)n(CCN2CCOCC2)c2c1CCCC2)Nc1ccccc1Cl	none (no result: PolyA inhibitor, IDE cell inh, ALR H2O2 inh, M18AAP inhibitor, IDE cell activ)
CNCC(O)COc1ccccc1 (stereo unspecified)	none
O=C(C[C@H]1CC[C@@H]2[C@H](COC[C@H](O)CN2C(=O)c2cnccn2)O1)NCc1ccc(Cl)cc1	none (no result: PolyA inhibitor, IDE cell inh, ALR H2O2 inh, M18AAP inhibitor, IDE cell activ)
COc1ccc(C2c3ccc(O)cc3Oc3ncn4nc(-c5ccccn5)nc4c32)cc1 (stereo unspecified)	CaV13 FRET inh 53.8
COc1ccc(C)cc1NCc1ccc(OC)c(C)c1OC	ALR H2O2 inh 77
CCCc1cc(=O)[nH]c(SCC(=O)Nc2ccc(Cl)c(S(=O)(=O)N3CCOCC3)c2)n1	none (no result: PolyA inhibitor, ALR H2O2 inh, M18AAP inhibitor)
Cc1nn(-c2ccccc2)c(Cl)c1/C=N/NC(=O)c1[nH]ncc1Br	none
Cc1oc2c(O)c(O)ccc2c(=O)c1-c1ccccc1	PolyA inhibitor inconclusive, ALR H2O2 inh 98.8 (no result: M18AAP inhibitor)
O=C(c1cc(-c2ccc(O)cc2)on1)N1CCCCCC1	ALR H2O2 inh 99
COc1cc(OC)cc(C(=O)N2CCCC(Nc3ccc(F)cc3)C2)c1 (stereo unspecified)	ALR H2O2 inh 99
CCOC(=O)Cn1c(=S)[nH]c2c(oc3ccc(Cl)cc32)c1=O	ALR H2O2 inh 96
O=C(NNS(=O)(=O)c1ccc2ccccc2c1)c1cc(-c2ccccn2)nc2ccccc12	ALR H2O2 inh 96
Cc1nnc(N/N=C/c2ccccc2O)n1N	none
O=C(c1cc([N+](=O)[O-])ccc1N1CCOCC1)N1CCN(c2ccc([N+](=O)[O-])cc2)CC1	IDE cell activ 30 (no result: ALR H2O2 inh, M18AAP inhibitor)
CC(=O)Nc1ccc(NC(=O)COC(=O)Cc2c[nH]c3ccccc23)cc1	ALR H2O2 inh 83
CN(C)c1ccc(CN(C(=O)c2cccs2)C2CCS(=O)(=O)C2)cc1 (stereo unspecified)	ALR H2O2 inh 93
CC(Sc1nc(N)cc(=O)[nH]1)C(=O)Nc1cccc(Cl)c1 (stereo unspecified)	none
CCOC(=O)Nc1sc(=S)n(C)c1C	ALR H2O2 inh 93 (no result: CaV13 FRET inh)
O=C(NC1CC(=O)N(c2ccc(Cl)cc2)C1)N1CCN(C(=O)c2ccco2)CC1 (stereo unspecified)	none (no result: M18AAP inhibitor)
CCOc1ccc(C(C)=O)cc1CN1c2ccc(S(N)(=O)=O)cc2CC1C (stereo unspecified)	ALR H2O2 inh 79
Cc1cc(C)cc(-n2ncc3c2CCCC3NC(=O)c2cc(C)n(C)n2)c1 (stereo unspecified)	ALR H2O2 inh 83.6
O=C(Cn1cnc2ccccc21)N/N=C/c1cccnc1	none
COc1cc(S(=O)(=O)N2CCN(C(=O)c3cccs3)CC2)ccc1NC(C)=O	none (no result: PolyA inhibitor, IDE cell inh, ALR H2O2 inh, M18AAP inhibitor, IDE cell activ)
COC(=O)c1ccc(NC(=O)CN2CCN(CC#N)CC2)cc1	none
CN1CCc2nc3sc(C(=O)NCc4ccccc4)c(N)c3cc2C1	M18AAP inhibitor 29.2
C[C@@H]1O[C@@H](OC2C(O)C(OCCc3ccc(O)c(O)c3)OC(CO)C2OC(=O)/C=C/c2ccc(O)c(O)c2)[C@H](O)[C@H](O)[C@H]1O (stereo partly specified)	ALR H2O2 inh 99 (no result: M18AAP inhibitor, CaV13 FRET inh, IDE cell activ)
COc1cccc(C2NC(=O)CCC2[N+](=O)[O-])c1 (stereo unspecified)	none
CS(=O)(=O)Oc1ccc(/C=C2\C(=N)N3N=C(CC(=O)N4CCOCC4)SC3=NC2=O)cc1Cl	ALR H2O2 inh 82
Nn1c(SCC(=O)Nc2ccc3c(c2)OCCO3)nnc1-c1ccccn1	none
Cc1cc(C)nc(NCCC(=O)O)n1	none
O=C(COC(=O)Cc1ccc(S(=O)(=O)N2CCOCC2)s1)NCc1ccc(Cl)cc1	PolyA inhibitor 56
